Measured values: PubChem BioAssay AID1159580 (chemical genetic matrix, 2015)
Where “and” joins values, the source holds several entries; their conditions need not be identical. Identical values can stand only once. Out of some 5,500 compounds screened, about 2,000 (36%) were called active. Inconclusive results (about 18%) are left out. No stated cut-off is given here; in the data, active means normalized growth mostly below about 0.91 (no sharp cut-off); inconclusive means no clear call, values can overlap the other calls; inactive means mostly above about 0.92. This is one part of the list.

Experiment: chemical genetic growth profiling, strain panel (AID 1159580);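 further: tested at 20 µM; growth read once vehicle control cultures reached saturation at 30 °C; 1 = growth at the plate median or of vehicle wells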
Conditions: S. cerevisiae deletion strains, growth OD

Measured: normalized growth

CC(=O)[C@H]1CCC2C3CC=C4C[C@@H](O)CC[C@]4(C)C3CC[C@@]21C (stereo partly specified)
active: locus YAL026C, strain drs2, stronger effect = lower value 0.788 | locus YCL069W, strain vba3, stronger effect = lower value 0.897 | locus YDR137W, strain rgp1, stronger effect = lower value 0.518 | locus YDR195W, strain ref2 1.28 [resistant] | locus YDR392W, strain spt3, stronger effect = lower value 0.335 | locus YER155C, strain BEM2 (second series), stronger effect = lower value 0.774 | locus YGL253W, strain hxk2, stronger effect = lower value 0.9 | locus YGR252W, strain gcn5, stronger effect = lower value 0.65 | locus YHR142W, strain chs7, stronger effect = lower value 0.862 | locus YJL166W, strain qcr8, stronger effect = lower value 0.895
0.754 (active) and 0.958 (inactive): locus YJL095W, strain BCK1, stronger effect = lower value
inactive: locus YAL013W, strain DEP1, stronger effect = lower value 0.999 | locus YAL021C, strain ccr4, stronger effect = lower value 0.958 | locus YAL030W, strain snc1, stronger effect = lower value 0.956 | locus YBL061C, strain skt5, stronger effect = lower value 0.981 | locus YBR009C, strain hhf1, stronger effect = lower value 0.929 | locus YBR021W, strain FUR4, stronger effect = lower value 0.962 | locus YBR023C, strain chs3, stronger effect = lower value 0.969 | locus YBR171W, strain sec66, stronger effect = lower value 0.996 | locus YBR229C, strain ROT2, stronger effect = lower value 1.01 | locus YBR231C, strain swc5, stronger effect = lower value 0.955 | locus YBR279W, strain paf1, stronger effect = lower value 0.981 | locus YCL011C, strain gbp2, stronger effect = lower value 0.947 | locus YCL016C, strain dcc1, stronger effect = lower value 0.95 | locus YCL029C, strain bik1, stronger effect = lower value 0.966 | locus YCR088W, strain abp1, stronger effect = lower value 1.02 | locus YDL005C, strain med2, stronger effect = lower value 1 | locus YDL035C, strain GPR1, stronger effect = lower value 0.863 | locus YDL040C, strain nat1, stronger effect = lower value 1.01 | locus YDL074C, strain BRE1, stronger effect = lower value 0.836 | locus YDL101C, strain DUN1, stronger effect = lower value 0.985 | locus YDL134C, strain PPH21, stronger effect = lower value 0.957 | locus YDL185W, strain tfp1, stronger effect = lower value 1.02 | locus YDL192W, strain arf1, stronger effect = lower value 1.02 | locus YDR001C, strain nth1, stronger effect = lower value 1.02 | locus YDR069C, strain doa4, stronger effect = lower value 0.965 | locus YDR101C, strain arx1, stronger effect = lower value 1.01 | locus YDR150W, strain NUM1, stronger effect = lower value 1.01 | locus YDR159W, strain sac3, stronger effect = lower value 0.927 | locus YDR162C, strain NBP2, stronger effect = lower value 0.958 | locus YDR297W, strain sur2, stronger effect = lower value 0.973 | locus YDR318W, strain mcm21, stronger effect = lower value 0.94 | locus YDR334W, strain swr1, stronger effect = lower value 1.03 | locus YDR335W, strain msn5, stronger effect = lower value 0.958 | locus YDR388W, stronger effect = lower value 0.981 | locus YDR502C, strain sam2, stronger effect = lower value 0.943 | locus YEL003W, strain gim4, stronger effect = lower value 0.938 | locus YEL037C, strain rad23, stronger effect = lower value 0.976 | locus YEL061C, strain CIN8 (second series), stronger effect = lower value 1.01 | locus YEL061C, strain CIN8, stronger effect = lower value 1.01 | locus YER015W, strain faa2, stronger effect = lower value 0.939 | locus YER016W, strain bim1, stronger effect = lower value 0.996 | locus YER110C, stronger effect = lower value 1.03 | locus YER111C, strain swi4, stronger effect = lower value 1.01 | locus YER155C, strain BEM2, stronger effect = lower value 1.01 | locus YER167W, strain BCK2, stronger effect = lower value 0.926 | locus YFR010W, strain ubp6, stronger effect = lower value 1.05 | locus YGL078C, strain dbp3, stronger effect = lower value 1.02 | locus YGL086W, strain mad1, stronger effect = lower value 0.944 | locus YGL167C, strain pmr1, stronger effect = lower value 0.996 | locus YGL173C, strain kem1, stronger effect = lower value 0.923 | locus YGL227W, strain vid30, stronger effect = lower value 1.01 | locus YGL240W, strain doc1, stronger effect = lower value 0.982 | locus YGL248W, strain PDE1, stronger effect = lower value 0.962 | locus YGR078C, strain PAC10, stronger effect = lower value 0.879 | locus YGR135W, strain pre9, stronger effect = lower value 0.904 | locus YGR229C, strain SMI1, stronger effect = lower value 0.958 | locus YHR013C, strain ard1, stronger effect = lower value 0.948 | locus YHR027C, strain rpn1, stronger effect = lower value 0.961 | locus YHR030C, strain SLT2, stronger effect = lower value 0.95 and 0.954 | locus YHR079C, strain IRE1 (second series), stronger effect = lower value 0.998 | locus YHR079C, strain IRE1, stronger effect = lower value 0.988 | locus YHR094C, strain hxt1, stronger effect = lower value 1.03 | locus YHR129C, strain ARP1, stronger effect = lower value 1.01 | locus YHR200W, strain rpn10, stronger effect = lower value 0.965 | locus YIL066C, strain RNR3, stronger effect = lower value 0.865 | locus YIL073C, strain SPO22, stronger effect = lower value 0.807 | locus YIL125W, strain kgd1, stronger effect = lower value 1.03 | locus YIR030C, strain dcg1, stronger effect = lower value 1.04 | locus YJL092W, strain hpr5, stronger effect = lower value 0.97 | locus YJL095W, strain BCK1 (second series), stronger effect = lower value 0.935 | locus YJL115W, strain asf1, stronger effect = lower value 0.994 | locus YJL129C, strain trk1, stronger effect = lower value 0.935 | locus YJL134W, strain LCB3, stronger effect = lower value 1.01 | locus YJL154C, strain vps35, stronger effect = lower value 1.01 | locus YJL164C, strain tpk1, stronger effect = lower value 0.923 | locus YJL168C, strain set2, stronger effect = lower value 1.03 | locus YJL187C, strain SWE1 (second series), stronger effect = lower value 0.945 | locus YJR043C, strain POL32, stronger effect = lower value 0.991 | locus YJR066W, strain TOR1, stronger effect = lower value 0.866 | locus YJR075W, strain HOC1, stronger effect = lower value 0.933
